In PubChem BioAssay (EPA / NIEHS) one finds outcome and AC50 data, which are given here for nine molecules.

Inconclusive results are not listed. Activity calls are given as the source filed them. How the source made its calls: active means hit-call score of the fitted dose curve at least 0.9, where 1 is the maximum; inconclusive means response in the unintended direction; inactive means score below 0.9.

Chain of human Phosphoinositide 3-kinase alpha (PI3Ka), PIK3CA (gene 5290) (P42336 whole entry, looked up): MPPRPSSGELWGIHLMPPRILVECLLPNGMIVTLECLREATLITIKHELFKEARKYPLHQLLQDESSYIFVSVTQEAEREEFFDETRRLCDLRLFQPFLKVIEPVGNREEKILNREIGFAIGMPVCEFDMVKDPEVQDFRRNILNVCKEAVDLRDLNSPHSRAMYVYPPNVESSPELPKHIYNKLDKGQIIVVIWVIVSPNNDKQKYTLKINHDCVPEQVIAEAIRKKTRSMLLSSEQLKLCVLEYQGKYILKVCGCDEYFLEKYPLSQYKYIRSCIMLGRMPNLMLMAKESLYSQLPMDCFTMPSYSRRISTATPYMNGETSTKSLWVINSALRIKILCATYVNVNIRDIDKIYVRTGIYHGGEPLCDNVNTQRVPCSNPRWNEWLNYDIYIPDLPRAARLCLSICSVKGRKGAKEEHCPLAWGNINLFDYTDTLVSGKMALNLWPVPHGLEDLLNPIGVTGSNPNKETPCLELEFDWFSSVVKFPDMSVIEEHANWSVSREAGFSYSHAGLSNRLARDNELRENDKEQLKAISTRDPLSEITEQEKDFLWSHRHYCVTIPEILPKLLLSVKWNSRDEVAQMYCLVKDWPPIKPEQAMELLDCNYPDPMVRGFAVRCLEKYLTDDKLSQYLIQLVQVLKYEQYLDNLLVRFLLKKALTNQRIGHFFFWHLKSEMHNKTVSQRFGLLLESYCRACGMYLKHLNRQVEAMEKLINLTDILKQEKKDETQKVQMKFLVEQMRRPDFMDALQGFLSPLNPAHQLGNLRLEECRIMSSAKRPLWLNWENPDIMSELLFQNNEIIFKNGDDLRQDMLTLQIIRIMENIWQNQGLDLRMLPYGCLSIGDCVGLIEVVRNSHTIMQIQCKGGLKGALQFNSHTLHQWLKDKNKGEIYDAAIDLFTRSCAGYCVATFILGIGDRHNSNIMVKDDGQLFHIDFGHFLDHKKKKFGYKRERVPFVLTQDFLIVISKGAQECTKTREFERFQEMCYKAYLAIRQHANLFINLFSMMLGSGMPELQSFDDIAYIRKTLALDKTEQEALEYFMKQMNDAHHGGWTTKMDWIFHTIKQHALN

For this assay, the target named is human Phosphoinositide 3-kinase alpha (PI3Ka), PIK3CA (gene 5290) (UniProt P42336). Description: NVS_ENZ_hPI3Ka: NovaScreen (NVS) Enzymatic Assay for human Phosphoinositide 3-kinase alpha (PI3Ka) (AID 2283196). In short, it runs like this:
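Chemicals were first screened at 25 uM in duplicate, then hits were run as concentration series up to 50 uM. Enzyme activity was measured by fluorescence after mobility-shift separation, with loss of signal relative to DMSO taken as activity.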
`CCOCCOCC`: the call was inactive.

With `CCN(CC)CC`, the result was inactive.

Regarding `NC(=NCCCCCCN=C(N)/N=C(\N)Nc1ccc(Cl)cc1)/N=C(\N)Nc1ccc(Cl)cc1`, the AC50 was 531 nM (active).

Take `CCCCCCCCCCCC`: the molecule was classed as inactive.

Turning to `O=C(NO)c1ccccc1`, the outcome was inactive.

As to `CCCCC(CC)C(=O)OCCOCCOCCOCCOC(=O)C(CC)CCCC` (centres undefined), the call was inactive.

As to `CCCCCCCCCCCCOS(=O)(=O)O`, the outcome was inactive.

For the molecule `C=COC(=O)C(C)(C)CCCCCC`, the molecule was classed as inactive.

Consider `CC(C)C=O`, for which the molecule was called inactive.
